From ChEMBL document CHEMBL4513141, “CO-ADD screening of NIH (USA) - Clinical Collection” (2021) come the findings set out here.

In all, about 23,000 compounds went through this assay and about 30 (0.1%) showed an effect of 50% or more. The list comes from a sample in which strong results are over-represented; it also holds similar structures and randomly drawn compounds. Results with a measured potency or affinity are listed apart.

In the test the test system is Pseudomonas aeruginosa. Particulars: Concentration 20 uM; ASSAY_TEST Inhibition of Bacterial Growth; detection method Absorption (OD600); MEDIA CAMHB; plate type 384well; NBS; CORNING #3640; time 18 hr.
As to `CCOC(=O)[C@H](CCc1ccccc1)N[C@@H](C)C(=O)N1[C@H](C(=O)O)C[C@@H]2CCC[C@@H]21`, the Inhibition is on record as 53.62%. Then `CN1C(C(=O)Nc2ccccn2)=C(O)c2ccccc2S1(=O)=O.O`, with 7.03%. In the case of `CCOC(=O)[C@H](CCc1ccccc1)N[C@@H](C)C(=O)N1Cc2ccccc2C[C@H]1C(=O)O.Cl` [QUINAPRIL HYDROCHLORIDE] it was 14.62%; in that of `N[C@@H]1CONC1=O` [CYCLOSERINE], 60.23%. Then `Cc1cnc(NC(=O)C2=C(O)c3ccccc3S(=O)(=O)N2C)s1` [MELOXICAM], with 4.04%; and `CCOC(=O)[C@@H](CCc1ccccc1)N[C@@H](C)C(=O)N1CCC[C@H]1C(=O)O.O=C(O)/C=C\C(=O)O`, with 1.23%. In turn, `CCOC(=O)OC(C)OC1=C(C(=O)Nc2ccccn2)N(C)S(=O)(=O)c2ccccc21` (stereo unspecified) [AMPIROXICAM] came in with an Inhibition of 53.02%. In the case of `O=c1c(O[C@@H]2O[C@H](CO)[C@@H](O)[C@H](O)[C@H]2O)c(-c2ccc(O)c(O)c2)oc2cc(O)cc(O)c12` [ISOQUERCETIN] it was 60.53%; in that of `O=c1c(O[C@@H]2O[C@H](CO)[C@H](O)[C@H](O)[C@H]2O)c(-c2ccc(O)c(O)c2)oc2cc(O)cc(O)c12` [HYPEROSIDE], 12.67%. Then `C[C@@H]1O[C@@H](OC[C@H]2O[C@@H](Oc3c(-c4ccc(O)c(O)c4)oc4cc(O)cc(O)c4c3=O)[C@H](O)[C@@H](O)[C@@H]2O)[C@H](O)[C@H](O)[C@H]1O` [RUTIN], with 17.85%; and `Cl.Nc1c2c(nc3ccccc13)CCCC2` [TACRINE HYDROCHLORIDE], with 19.73%.
